Laboratory results taken from PubChem BioAssay (NCATS).
Records with an inconclusive call do not appear. Calls of active or inactive are those of the source. Unless noted, calls come from the whole dose curve.

Biological target: Protein phosphatase 1D (Homo sapiens) (UniProt O15297)
Experiment: Rhodamine-PBP qHTS Assay for Modulators of WT P53-Induced Phosphatase 1 (WIP1) (AID 1347425; active = well fitted curve in the direction sought with a large enough effect; note: % of control where 0% means no effect)
Conditions: recombinant WIP1, Rhodamine-PBP phosphate fluorescence, real-time; series mostly up to 57.5 µM; activity change, negative = inhibition: at the top concentration
Outline: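 WIP1 (5 nM final) was preincubated with compound for 1 hour at room temperature. It then dephosphorylated 10 uM VEPPL-pS-QETFS peptide in Tris-HCl pH 7.5 with 30 mM MgCl2. Released Pi was detected by 10 uM Rh-PBP fluorescence (ex 525/em 598 nm) read at 1-min intervals for 11 min, as delta f1 - f0.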

Chain of Protein phosphatase 1D (Homo sapiens) (O15297 whole entry, looked up): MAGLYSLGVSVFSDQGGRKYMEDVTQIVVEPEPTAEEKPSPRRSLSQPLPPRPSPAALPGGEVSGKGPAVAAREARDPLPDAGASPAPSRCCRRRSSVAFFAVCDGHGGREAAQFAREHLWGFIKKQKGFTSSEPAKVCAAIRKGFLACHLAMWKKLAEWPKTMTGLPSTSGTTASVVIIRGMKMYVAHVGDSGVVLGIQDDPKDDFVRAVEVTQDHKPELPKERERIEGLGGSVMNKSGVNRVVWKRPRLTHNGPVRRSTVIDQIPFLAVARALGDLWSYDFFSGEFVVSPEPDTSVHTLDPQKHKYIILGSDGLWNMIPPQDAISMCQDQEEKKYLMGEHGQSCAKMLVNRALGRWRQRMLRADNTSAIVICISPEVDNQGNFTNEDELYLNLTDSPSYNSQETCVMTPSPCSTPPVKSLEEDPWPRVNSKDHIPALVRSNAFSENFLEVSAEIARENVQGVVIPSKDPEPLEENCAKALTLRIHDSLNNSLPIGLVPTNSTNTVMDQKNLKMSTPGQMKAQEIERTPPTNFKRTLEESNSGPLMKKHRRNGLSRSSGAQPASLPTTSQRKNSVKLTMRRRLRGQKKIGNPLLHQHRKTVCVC

Row | Structure (SMILES) | activity change, negative = inhibition
1 | CCNc1nc(Cl)nc(NCC)n1 | 8.57% (inactive)
2 | O=C(N[C@@H]1N=C(c2ccccc2F)c2cccc3c2N(CC3)C1=O)c1cc2ccccc2[nH]1 | -19% (inactive)
3 | CCN1CCCC1CNC(=O)C(O)(c1ccccc1)c1ccccc1 (stereo unspecified) | 11% (inactive)
4 | CC1N=C(N)OC1c1ccccc1 (stereo unspecified) | 10.4% [at 116 µM] (inactive)
5 | C[C@H]1CNCCc2ccc(Cl)cc21 | 19.7% (inactive)
6 | Oc1ccc([C@H]2CNCc3c2ccc(O)c3O)cc1O | -15.9% (inactive)
7 | COc1cc(CC(C)N)cc2c1OCO2 (stereo unspecified) | -24.5% [at 116 µM] (inactive)
8 | Nc1ccccc1C(=O)OCC(O)CO (stereo unspecified) | 5.33% (inactive)
9 | Cc1c(Cl)c(=O)oc2cc(OP(=O)(OCCCl)OCCCl)ccc12 | -5.64% (inactive)
10 | Sc1ccccc1Cl | 4.79% (inactive)
11 | C=CCN1CC[C@]23CCCC[C@H]2[C@H]1Cc1ccc(O)cc13 | 5.02% (inactive)
12 | CCCCCCCCCCCC[N+](C)(C)CCOc1ccccc1 | 16.5% (inactive)
13 | CCC(OC(C)=O)C(CC(C)NC)(c1ccccc1)c1ccccc1 (stereo unspecified) | 18.3% [at 116 µM] (inactive)
14 | C[N+](C)(C)CCOC(=O)C(O)(c1ccccc1)c1ccccc1 | 4.63% (inactive)
15 | C[C@H]1C(=O)O[C@@H]2CCN3CC=C(COC(=O)[C@](C)(O)[C@]1(C)O)[C@H]23 | 5.18% (inactive)
16 | CN(C)CCc1c[nH]c2ccccc12 | -21.6% [at 151 µM] (inactive)

System: not listed separately
Experiment: Primary qHTS for inhibitors of SARS-S pseudo-typed particle cell entry (AID 1479145); note: nearly all actives have a fitted effect of over 45% in size; for activity change, negative = inhibition: % is set by controls: 0 for no effect and ±100 for the full control effect
Conditions: SARS-S pseudotyped particle cell entry, luciferase reporter; series mostly up to 57.1 µM; activity change, negative = inhibition: at the top concentration; outcome: at the top concentration

Row | Structure (SMILES) | activity change, negative = inhibition | outcome
17 | Cc1nnc2n1-c1sc(CCC(=O)N3CCOCC3)cc1C(c1ccccc1Cl)=NC2 | -0.329% (inactive) | –
18 | COc1ccc(CN2CCNCC2)c(OC)c1OC | – | inactive
19 | O=C(N[C@H]1N=C(c2ccccc2F)c2cccc3c2N(CC3)C1=O)c1cc2ccccc2[nH]1 | 1.5% (inactive) | –
20 | CCOC(=O)c1cncn1C(C)c1ccccc1 (stereo unspecified) | -16.3% (inactive) | –
21 | CCCCC1C(=O)NC(=O)N(C2CCCCC2)C1=O (stereo unspecified) | -6.09% (inactive) | –
22 | CCCCCCCCC(=O)NCc1ccc(O)c(OC)c1 | – | inactive
23 | Oc1ccc([C@H]2CNCc3c2ccc(O)c3O)cc1O | – | inactive
24 | Nc1ccccc1C(=O)OCC(O)CO (stereo unspecified) | – | inactive
25 | Cc1c(Cl)c(=O)oc2cc(OP(=O)(OCCCl)OCCCl)ccc12 | -11% (inactive) | –
26 | C=CCN1CC[C@]23CCCC[C@H]2[C@H]1Cc1ccc(O)cc13 | -11.1% (inactive) | –

System: not listed separately
Experiment: Primary qHTS for Huh7 cytotoxicity: counterscreen for inhibitors of MERS-S pseudotyped particle cell entry (AID 1479147); for activity change, negative = cytotoxicity: % is set by controls: 0 for no effect and ±100 for the full control effect
Conditions: cell viability read-out; series mostly up to 57.1 µM; activity change, negative = cytotoxicity: at the top concentration; outcome: at the top concentration

Row | Structure (SMILES) | outcome | activity change, negative = cytotoxicity
27 | Cc1nnc2n1-c1sc(CCC(=O)N3CCOCC3)cc1C(c1ccccc1Cl)=NC2 | inactive | –
28 | COc1ccc(CN2CCNCC2)c(OC)c1OC | – | -2.48% (inactive)
29 | O=C(N[C@H]1N=C(c2ccccc2F)c2cccc3c2N(CC3)C1=O)c1cc2ccccc2[nH]1 | inactive | –
30 | CCOC(=O)c1cncn1C(C)c1ccccc1 (stereo unspecified) | – | -8.01% (inactive)
31 | CCCCC1C(=O)NC(=O)N(C2CCCCC2)C1=O (stereo unspecified) | – | 2.01% (inactive)
32 | CCCCCCCCC(=O)NCc1ccc(O)c(OC)c1 | inactive | –
33 | Oc1ccc([C@H]2CNCc3c2ccc(O)c3O)cc1O | inactive | –
34 | Nc1ccccc1C(=O)OCC(O)CO (stereo unspecified) | inactive | –
35 | Cc1c(Cl)c(=O)oc2cc(OP(=O)(OCCCl)OCCCl)ccc12 | inactive | –
36 | C=CCN1CC[C@]23CCCC[C@H]2[C@H]1Cc1ccc(O)cc13 | – | -37.9% (inactive)
37 | CCCCCCCCCCCC[N+](C)(C)CCOc1ccccc1 | – | -21.3% (inactive)

System: not listed separately
Experiment: Primary qHTS for inhibitors of MERS-S pseudo-typed particle cell entry (AID 1479149); note: nearly all actives have a fitted effect of over 60% in size; note: potency is the fitted concentration of half-maximal effect; for activity change, negative = inhibition: % is set by controls: 0 for no effect and ±100 for the full control effect
Conditions: MERS-S pseudotyped particle entry, luciferase; series mostly up to 57.1 µM; activity change, negative = inhibition: at the top concentration; outcome: at the top concentration

Row | Structure (SMILES) | activity change, negative = inhibition | outcome | Potency
38 | Cc1nnc2n1-c1sc(CCC(=O)N3CCOCC3)cc1C(c1ccccc1Cl)=NC2 | -36.2% (inactive) | – | –
39 | COc1ccc(CN2CCNCC2)c(OC)c1OC | 3.3% (inactive) | – | –
40 | O=C(N[C@H]1N=C(c2ccccc2F)c2cccc3c2N(CC3)C1=O)c1cc2ccccc2[nH]1 | – | inactive | –
41 | CCCCC1C(=O)NC(=O)N(C2CCCCC2)C1=O (stereo unspecified) | -2.42% (inactive) | – | –
42 | CCCCCCCCC(=O)NCc1ccc(O)c(OC)c1 | – | inactive | –
43 | Oc1ccc([C@H]2CNCc3c2ccc(O)c3O)cc1O | – | inactive | –
44 | Nc1ccccc1C(=O)OCC(O)CO (stereo unspecified) | – | inactive | –
45 | Cc1c(Cl)c(=O)oc2cc(OP(=O)(OCCCl)OCCCl)ccc12 | – | inactive | –
46 | CCCCCCCCCCCC[N+](C)(C)CCOc1ccccc1 | – | – | 22.4 µM (active)

System: not listed separately
Experiment: Primary qHTS for Vero E6 cytotoxicity: counterscreen for inhibitors of SARS-S pseudo-typed particle cell entry (AID 1479150); for activity change, negative = cytotoxicity: % is set by controls: 0 for no effect and ±100 for the full control effect
Conditions: cell viability; series mostly up to 57.1 µM; activity change, negative = cytotoxicity: at the top concentration; outcome: at the top concentration

Row | Structure (SMILES) | activity change, negative = cytotoxicity | outcome
47 | Cc1nnc2n1-c1sc(CCC(=O)N3CCOCC3)cc1C(c1ccccc1Cl)=NC2 | -0.79% (inactive) | –
48 | COc1ccc(CN2CCNCC2)c(OC)c1OC | -9.86% (inactive) | –
49 | O=C(N[C@H]1N=C(c2ccccc2F)c2cccc3c2N(CC3)C1=O)c1cc2ccccc2[nH]1 | – | inactive
50 | CCOC(=O)c1cncn1C(C)c1ccccc1 (stereo unspecified) | – | inactive
51 | CCCCC1C(=O)NC(=O)N(C2CCCCC2)C1=O (stereo unspecified) | 0.712% (inactive) | –
52 | CCCCCCCCC(=O)NCc1ccc(O)c(OC)c1 | 1.88% (inactive) | –
53 | Oc1ccc([C@H]2CNCc3c2ccc(O)c3O)cc1O | – | inactive
54 | Nc1ccccc1C(=O)OCC(O)CO (stereo unspecified) | – | inactive
55 | Cc1c(Cl)c(=O)oc2cc(OP(=O)(OCCCl)OCCCl)ccc12 | – | inactive
56 | C=CCN1CC[C@]23CCCC[C@H]2[C@H]1Cc1ccc(O)cc13 | – | inactive
